For 15 molecules, AC50 and outcome results are on record in PubChem BioAssay (EPA / NIEHS).

The AC50 is the concentration at which the activity in the assay is half-maximal.

Test [1] addresses Peroxisome proliferator-activated receptor gamma (Homo sapiens) (UniProt P37231). Briefly: NVS_NR_hPPARg: NovaScreen (NVS) Nuclear Receptor Binding Assay for human Peroxisome Proliferator-activated Receptor gamma (PPARg) (AID 2283370). In outline:
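Chemicals were tested first in duplicate at 25 uM, then in concentration series if active. Binding to cell-free PPARg protein was measured by fluorescence polarization after 2 h, with loss of signal scored against DMSO.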

In test [2] the target is human Norepinephrine Transporter (NET), SLC6A2 (gene 6530) (UniProt P23975). Nature of the test: NVS_TR_hNET: NovaScreen (NVS) Transporter Assay for human Norepinephrine Transporter (NET) (AID 2283377).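 Note: cell-free membrane protein extracted from CHO cells expressing human NET.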 In outline: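 Radioligand binding to human NET in cell-free CHO-derived protein preparations, read by filter-based scintillation counting 1 hour after dosing. Loss of signal versus DMSO baseline indicated displacement; primary screening in duplicate at 25 uM, actives then titrated.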
Sequence of human Norepinephrine Transporter (NET), SLC6A2 (gene 6530) (P23975 whole entry, looked up): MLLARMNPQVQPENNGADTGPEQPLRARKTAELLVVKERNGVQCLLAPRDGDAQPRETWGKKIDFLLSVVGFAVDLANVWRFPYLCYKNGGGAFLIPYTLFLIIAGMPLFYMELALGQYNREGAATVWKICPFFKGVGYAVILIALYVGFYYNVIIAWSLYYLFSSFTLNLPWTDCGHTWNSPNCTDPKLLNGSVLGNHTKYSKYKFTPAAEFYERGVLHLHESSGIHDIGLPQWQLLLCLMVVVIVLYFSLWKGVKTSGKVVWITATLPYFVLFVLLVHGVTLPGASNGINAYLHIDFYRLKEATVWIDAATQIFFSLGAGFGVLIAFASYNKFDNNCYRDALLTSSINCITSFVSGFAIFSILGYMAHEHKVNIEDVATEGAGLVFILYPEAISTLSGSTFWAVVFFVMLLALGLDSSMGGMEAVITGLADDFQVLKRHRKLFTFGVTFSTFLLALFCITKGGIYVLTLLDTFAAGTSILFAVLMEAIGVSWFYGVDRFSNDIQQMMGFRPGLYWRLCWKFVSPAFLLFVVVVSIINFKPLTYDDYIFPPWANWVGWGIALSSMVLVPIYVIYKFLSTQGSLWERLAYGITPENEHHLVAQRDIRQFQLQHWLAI

The target in test [3] is Estrogen receptor beta (Homo sapiens) (UniProt Q92731). Nature of the test: OT_ER_ERbERb_1440: Odyssey Thera (OT) 24-hour HEK293T Protein-Complementation Assay for Estrogen Receptor-beta/-beta Homodimer (AID 2283380).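 Note: fluorescence gain from ER beta LBD homodimer complementation read by laser scanning cytometry; scored as signal increase over DMSO baseline for both agonists and antagonists.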 In outline: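 HEK293T cells stably expressing human ER-beta LBD (aa 310-547) PCA homodimer pair, dosed 24 h; formaldehyde-fixed, Draq5-stained. Readout: increase in nuclear (agonist) or nuclear plus cytoplasmic (antagonist) fluorescence intensity versus DMSO, gain-of-signal fitting.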
Sequence of Estrogen receptor beta (Homo sapiens) (Q92731 whole entry, looked up, the tested form may be a part): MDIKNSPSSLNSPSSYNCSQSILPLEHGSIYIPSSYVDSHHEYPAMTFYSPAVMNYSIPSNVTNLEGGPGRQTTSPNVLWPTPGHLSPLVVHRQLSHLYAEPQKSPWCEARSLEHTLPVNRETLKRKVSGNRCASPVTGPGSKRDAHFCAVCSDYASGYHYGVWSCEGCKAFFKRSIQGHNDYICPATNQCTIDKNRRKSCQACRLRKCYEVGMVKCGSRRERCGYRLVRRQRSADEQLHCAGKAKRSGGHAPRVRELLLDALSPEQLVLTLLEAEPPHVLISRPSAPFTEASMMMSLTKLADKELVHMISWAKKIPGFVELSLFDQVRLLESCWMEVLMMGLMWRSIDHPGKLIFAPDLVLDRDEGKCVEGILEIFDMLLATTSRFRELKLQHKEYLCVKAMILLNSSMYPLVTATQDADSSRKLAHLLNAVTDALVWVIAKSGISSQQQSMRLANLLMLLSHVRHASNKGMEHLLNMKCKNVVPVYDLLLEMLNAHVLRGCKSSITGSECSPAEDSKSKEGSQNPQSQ

Test [4] concerns the target Bile acid receptor (Homo sapiens) (UniProt Q96RI1). Nature of the test: OT_FXR_FXRSRC1_0480: Odyssey Thera (OT) 8-hour HEK293T Protein-Complementation Assay for Farnesoid X receptor/SRC-1 Co-activator (AID 2283383). In outline:
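Co-activator recruitment to FXR was measured in living HEK293T cells, where interaction of the two fused partners restored an active fluorescent reporter. Signal gain after 8 h treatment was referenced to DMSO.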

Test [5] shares this target. Briefly: OT_FXR_FXRSRC1_1440: Odyssey Thera (OT) 24-hour HEK293T Protein-Complementation Assay for Farnesoid X receptor/SRC-1 Co-activator (AID 2283384). Summed up:
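Cell-based binding reporter: interaction of FXR with SRC-1 brings reporter fragments together, giving a fluorescence signal read 24 h after dosing of HEK293T cells.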

Test [6] concerns the target Retinoic acid receptor RXR-alpha (Homo sapiens) (UniProt P19793). Briefly: OT_NURR1_NURR1RXRa_0480: Odyssey Thera (OT) 8-hour HEK293T Protein Complementation Assay for Nurr1/retinoid X receptor (RXR) (AID 2283385). Summed up: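 Compounds are applied to HEK293T cells carrying Nurr1 and RXRα linked to reporter fragments. After 8 h, fluorescence intensity reports heterodimer formation, with DMSO as baseline.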

In test [7] the target is guinea pig Sigma Receptor, Non-selective Binding, SIGMAR1 (gene 100135589) (UniProt Q60492). Nature of the test: NVS_OR_gSIGMA_NonSelective: NovaScreen (NVS) Nuclear Receptor Binding Assay for guinea pig Sigma Receptor, Non-selective Binding (AID 2283367). In outline: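 Guinea pig brain membranes, cell-free radioligand binding; read 1 h after dosing by filter-based scintillation counting. Loss of signal vs DMSO baseline taken as displacement. Primary screen single concentration 25 uM in duplicate; actives retested in concentration series.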
Sequence of guinea pig Sigma Receptor, Non-selective Binding, SIGMAR1 (gene 100135589) (Q60492 whole entry, looked up): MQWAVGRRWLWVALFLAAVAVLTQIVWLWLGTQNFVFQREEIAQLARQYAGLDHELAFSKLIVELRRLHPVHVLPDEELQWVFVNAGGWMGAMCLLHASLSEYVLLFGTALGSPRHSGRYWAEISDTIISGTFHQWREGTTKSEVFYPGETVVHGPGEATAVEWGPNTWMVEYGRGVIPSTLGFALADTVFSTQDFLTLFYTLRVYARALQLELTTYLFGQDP

In test [8] the test system is guinea pig Dopamine Transporter (DAT), gene 100714898. Nature of the test: NVS_TR_gDAT: NovaScreen (NVS) Transporter Assay for guinea pig Dopamine Transporter (DAT) (AID 2283369).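 Note: active compounds lower bound radioligand signal relative to DMSO.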 Summed up: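 Scintillation counts of filter-retained radioligand report binding to guinea pig striatal membranes after 2 h. Activity scored as signal loss relative to DMSO, first at 25 uM in duplicate, then in concentration series to 50 uM.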

Test [9] concerns the target human Dopamine Transporter (DAT), SLC6A3 (gene 6531) (UniProt Q01959). Nature of the test: NVS_TR_hDAT: NovaScreen (NVS) Transporter Assay for human Dopamine Transporter (DAT) (AID 2283374).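 Note: activity means loss of bound radioligand signal relative to DMSO.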 Summed up:
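Cell-free radioligand binding to extracted human DAT protein, read 1 h after dosing by filter-based scintillation counting. Loss of specific binding scored against DMSO baseline; primary screen in duplicate at 25 uM, actives then run in concentration series.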

Test [10] deals with mouse Estrogen Receptor alpha (Era), Esr1 (gene 13982) (UniProt P19785). Briefly: NVS_NR_mERa: NovaScreen (NVS) Nuclear Receptor Binding Assay for mouse Estrogen Receptor alpha (Era) (AID 2283378).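 Note: hit means loss of bound radioligand signal relative to DMSO.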 In outline:
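Extracted mouse Era incubated with tritiated or iodinated radioligand plus test chemical, 18 h. Bound fraction separated on filters, counted by scintillation. DMSO = negative control/baseline; duplicate single-point at 25 uM, then concentration-response follow-up.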

Test [11] addresses Estrogen receptor (Homo sapiens) (UniProt P03372). Briefly: OT_ERa_GFPERaERE_0480: Odyssey Thera (OT) 8-hour HeLa Transcription Induction Assay for Estrogen Receptor (AID 2283381; active = hit-call score of the fitted dose curve at least 0.9, where 1 is the maximum; inactive = score below 0.9). Summed up:
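Cells (HeLa) receive compound; after 8 h, reporter fluorescence is imaged and quantified by high-content analysis. Gain-of-signal relative to DMSO gives the endpoint.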

Test [12] has the same target. Nature of the test: OT_ERa_GFPERaERE_0120: Odyssey Thera (OT) 2-hour HeLa Transcription Induction Assay for Estrogen Receptor (AID 2283382). Summed up: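 Measures ESR1 pathway reporter gain-of-signal in HeLa cells after a 2-hour treatment, detected as fluorescent protein induction by microscopy, DMSO as baseline.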
Test [13] has as its target Norway rat Vesicular Monoamine Transporter (VMAT2), neurotransmitter transporter, Slc18a2 (gene 25549) (UniProt Q01827). Briefly: NVS_TR_rVMAT2: NovaScreen (NVS) Transporter Assay for Norway rat Vesicular Monoamine Transporter (VMAT2), neurotransmitter transporter (AID 2283376).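 Note: actives lower the bound radioligand signal below the DMSO level.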 Summed up:
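Rat forebrain tissue preparation used in a cell-free radioligand binding format; displacement read by filter-based scintillation counting 1 hour after dosing. Primary screen in duplicate at 25 uM, actives then run in concentration series; loss of signal versus DMSO baseline.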

Test [14] addresses human Adenosine Transporter (Adot), SLC29A1 (gene 2030) (UniProt Q99808). Briefly: NVS_TR_hAdoT: NovaScreen (NVS) Transporter Assay for human Adenosine Transporter (Adot) (AID 2283368). Summed up: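 U937-derived membranes, cell-free radioligand binding, filter scintillation 1 h after dosing. 25 uM duplicate screen; hits (e.g. 30% inhibition) run in concentration-response up to 50 uM; loss of signal versus DMSO.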

Test [15] has as its system rat Norepinephrine Transporter (NET), gene 83511. Briefly: NVS_TR_rNET: NovaScreen (NVS) Transporter Assay for rat Norepinephrine Transporter (NET) (AID 2283373). Summed up:
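Rat forebrain membranes; radioligand binding measured by filter-based scintillation counting 1 hour after dosing. Loss of specific binding versus DMSO baseline scored; primary screen in duplicate at 25 uM, actives followed up in concentration series.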

Test [16] deals with rat Serotonin Transporter (SERT), Slc6a4 (gene 25553) (UniProt P31652). Briefly: NVS_TR_rSERT: NovaScreen (NVS) Transporter Assay for rat Serotonin Transporter (SERT) (AID 2283375). In outline: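 Filtration-based radiodetection quantified loss of specific radioligand binding in rat forebrain membranes after 1 hour of chemical exposure, relative to DMSO. Chemicals were first tested in duplicate at 25 uM.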

Test [17] deals with Agonist Androgen Response Element (ARE), AR (gene 367) (UniProt P10275). Nature of the test: OT_AR_ARELUC_AG_1440: Odyssey Thera (OT) 24-hour CHO-K1 Luciferase Assay for Agonist Androgen Response Element (ARE) (AID 2283379). Summed up: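 Seed CHO-K1 cells; dose compounds for 24 h; add D-luciferin plus ATP in PBS; read luminescence. Signal increase relative to vehicle defines agonist activity, with at least 3 replicate wells per sample.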

Values joined by “and” are separate entries in the source; they are usually repeats but may differ in a detail not shown here. Equal entries are not always repeated. Results filed as inconclusive are left out. Active and inactive are the calls of the source. Rule for the calls, unless noted: active = hit-call score of the fitted dose curve at least 0.9, where 1 is the maximum; inconclusive = response in the unintended direction; inactive = score below 0.9.

Sequence of Bile acid receptor (Homo sapiens) (Q96RI1 whole entry, looked up, the tested form may be a part): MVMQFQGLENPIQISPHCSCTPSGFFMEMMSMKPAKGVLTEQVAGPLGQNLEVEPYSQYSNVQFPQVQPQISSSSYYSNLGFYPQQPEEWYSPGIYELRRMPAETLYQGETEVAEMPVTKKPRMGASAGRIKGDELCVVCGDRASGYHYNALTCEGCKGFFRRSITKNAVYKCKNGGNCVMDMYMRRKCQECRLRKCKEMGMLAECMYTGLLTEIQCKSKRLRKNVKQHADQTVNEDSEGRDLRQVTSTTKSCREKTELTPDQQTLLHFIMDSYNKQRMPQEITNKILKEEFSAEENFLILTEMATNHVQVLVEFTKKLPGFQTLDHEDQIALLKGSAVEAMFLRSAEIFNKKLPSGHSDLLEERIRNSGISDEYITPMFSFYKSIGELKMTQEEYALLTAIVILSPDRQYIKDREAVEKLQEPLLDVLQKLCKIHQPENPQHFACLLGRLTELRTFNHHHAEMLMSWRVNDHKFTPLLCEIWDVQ
Sequence of Peroxisome proliferator-activated receptor gamma (Homo sapiens) (P37231 whole entry, looked up): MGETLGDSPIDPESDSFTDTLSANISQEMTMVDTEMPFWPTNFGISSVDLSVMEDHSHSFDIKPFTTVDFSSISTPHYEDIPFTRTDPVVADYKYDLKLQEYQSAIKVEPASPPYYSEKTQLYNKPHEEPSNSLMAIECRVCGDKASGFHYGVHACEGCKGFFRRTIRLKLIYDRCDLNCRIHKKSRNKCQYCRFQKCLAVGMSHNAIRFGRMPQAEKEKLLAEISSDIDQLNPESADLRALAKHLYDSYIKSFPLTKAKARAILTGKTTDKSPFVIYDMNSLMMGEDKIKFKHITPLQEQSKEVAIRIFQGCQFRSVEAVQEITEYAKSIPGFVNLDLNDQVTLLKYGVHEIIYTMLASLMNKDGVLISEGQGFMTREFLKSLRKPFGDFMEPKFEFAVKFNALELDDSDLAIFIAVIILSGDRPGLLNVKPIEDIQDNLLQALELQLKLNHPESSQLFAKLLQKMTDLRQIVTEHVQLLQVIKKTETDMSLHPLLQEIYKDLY
Sequence of Retinoic acid receptor RXR-alpha (Homo sapiens) (P19793 whole entry, looked up, the tested form may be a part): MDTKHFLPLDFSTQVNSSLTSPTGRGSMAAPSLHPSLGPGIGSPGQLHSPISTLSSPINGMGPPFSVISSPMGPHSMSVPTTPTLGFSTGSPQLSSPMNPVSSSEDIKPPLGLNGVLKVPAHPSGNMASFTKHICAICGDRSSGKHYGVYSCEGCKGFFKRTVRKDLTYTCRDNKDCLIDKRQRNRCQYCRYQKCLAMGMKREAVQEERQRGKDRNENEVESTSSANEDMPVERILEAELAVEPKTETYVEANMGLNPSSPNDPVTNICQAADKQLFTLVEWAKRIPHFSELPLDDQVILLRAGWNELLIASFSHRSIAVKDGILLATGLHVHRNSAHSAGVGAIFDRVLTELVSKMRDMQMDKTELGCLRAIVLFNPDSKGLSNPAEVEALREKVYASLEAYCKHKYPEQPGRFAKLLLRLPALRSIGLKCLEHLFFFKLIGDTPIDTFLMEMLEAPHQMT
Sequence of Estrogen receptor (Homo sapiens) (P03372 whole entry, looked up): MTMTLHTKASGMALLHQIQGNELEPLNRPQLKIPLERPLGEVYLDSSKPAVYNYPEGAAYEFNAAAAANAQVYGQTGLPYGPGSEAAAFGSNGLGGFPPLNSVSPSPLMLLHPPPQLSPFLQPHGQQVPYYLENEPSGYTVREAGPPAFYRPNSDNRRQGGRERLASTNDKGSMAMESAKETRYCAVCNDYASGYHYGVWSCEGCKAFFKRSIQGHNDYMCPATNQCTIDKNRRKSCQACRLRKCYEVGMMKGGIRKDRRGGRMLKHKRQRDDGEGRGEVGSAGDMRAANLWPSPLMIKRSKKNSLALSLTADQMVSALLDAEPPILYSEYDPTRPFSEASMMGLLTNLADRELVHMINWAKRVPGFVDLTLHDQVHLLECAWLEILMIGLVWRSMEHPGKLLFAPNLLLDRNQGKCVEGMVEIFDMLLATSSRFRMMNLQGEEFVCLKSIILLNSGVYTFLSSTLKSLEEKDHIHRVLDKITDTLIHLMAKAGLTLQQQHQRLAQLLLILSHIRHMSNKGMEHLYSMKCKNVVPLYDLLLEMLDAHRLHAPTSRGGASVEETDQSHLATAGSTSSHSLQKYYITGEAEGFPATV
Sequence of human Dopamine Transporter (DAT), SLC6A3 (gene 6531) (Q01959 whole entry, looked up): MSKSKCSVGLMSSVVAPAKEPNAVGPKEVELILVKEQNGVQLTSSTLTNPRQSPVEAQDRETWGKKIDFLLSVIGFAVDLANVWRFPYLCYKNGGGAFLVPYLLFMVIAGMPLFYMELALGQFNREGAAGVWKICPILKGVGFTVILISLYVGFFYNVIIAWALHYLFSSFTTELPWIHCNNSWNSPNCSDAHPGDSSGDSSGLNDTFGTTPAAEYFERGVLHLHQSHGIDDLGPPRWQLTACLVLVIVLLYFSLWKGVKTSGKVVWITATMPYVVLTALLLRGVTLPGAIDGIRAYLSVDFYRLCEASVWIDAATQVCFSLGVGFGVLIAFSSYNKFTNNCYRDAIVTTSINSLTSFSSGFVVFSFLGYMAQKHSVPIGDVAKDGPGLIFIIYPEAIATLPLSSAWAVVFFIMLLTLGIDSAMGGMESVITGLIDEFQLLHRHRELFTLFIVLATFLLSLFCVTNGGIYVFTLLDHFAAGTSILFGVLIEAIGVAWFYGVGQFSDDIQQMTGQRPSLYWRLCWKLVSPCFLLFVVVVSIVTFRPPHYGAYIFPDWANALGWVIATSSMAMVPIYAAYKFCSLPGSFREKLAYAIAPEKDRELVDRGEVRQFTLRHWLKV
Sequence of Norway rat Vesicular Monoamine Transporter (VMAT2), neurotransmitter transporter, Slc18a2 (gene 25549) (Q01827 whole entry, looked up): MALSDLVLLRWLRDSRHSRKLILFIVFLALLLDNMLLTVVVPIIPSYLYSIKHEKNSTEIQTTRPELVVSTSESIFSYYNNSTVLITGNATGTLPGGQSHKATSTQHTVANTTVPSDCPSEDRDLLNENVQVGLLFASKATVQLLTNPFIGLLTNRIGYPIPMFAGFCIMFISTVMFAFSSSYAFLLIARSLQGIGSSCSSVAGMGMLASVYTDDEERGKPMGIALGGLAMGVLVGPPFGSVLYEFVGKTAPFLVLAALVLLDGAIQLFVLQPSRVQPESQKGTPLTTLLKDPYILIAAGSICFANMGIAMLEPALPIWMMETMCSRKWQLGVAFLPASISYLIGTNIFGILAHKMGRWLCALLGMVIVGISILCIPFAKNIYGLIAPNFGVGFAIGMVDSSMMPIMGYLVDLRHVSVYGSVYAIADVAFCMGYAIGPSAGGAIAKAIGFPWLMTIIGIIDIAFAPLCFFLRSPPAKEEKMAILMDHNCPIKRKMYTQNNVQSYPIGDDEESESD

On to `O=C(O)C(F)(F)C(F)(F)C(F)(F)C(F)(F)C(F)(F)C(F)(F)C(F)(F)C(F)(F)C(F)(F)C(F)(F)F`, for which, in test [1], the half-maximal activity concentration (AC50) was 6.31 µM (active). Moreover, the call in [2], in test [3], in test [4], in test [5] and in [6] was inactive.

For `Nc1ccc(-c2ccc(N)c(Cl)c2)cc1Cl`, the AC50 in [7] is 32.5 µM (active); in test [8], 3.73 µM (active); in test [9], 1.63 µM (active); in [2], 3.04 µM (active).

As to `Nc1cccc2ccccc12`, the outcome in test [7] was inactive. Besides, in [2], the AC50 was 14.8 µM (active).

Take `Oc1ccc(-c2ccccc2)cc1`: the AC50 in [8] is 11.9 µM (active); in test [9], 10.7 µM (active); in test [10], 17.7 µM (active); in test [3], 11.8 µM (active); in test [4], 33.3 µM (active); in test [5], 33.3 µM (active). Further, the molecule was called inactive in test [6].

Consider `CCCCCCCCc1ccc(O)cc1`, for which the result in test [1] was inactive. In addition, the AC50 in test [3] is 12.3 µM (active).

`O=C/C=C/c1ccccc1`: the molecule was classed as inactive in test [1], in [11] and in test [12].

For the molecule `CCCCC(CC)CO[N+](=O)[O-]` (configuration not stated), the outcome in test [13] was inactive.

For the molecule `COc1cc(-c2ccc(N)c(OC)c2)ccc1N`, the AC50 in test [14] was 14.2 µM (active); in test [2] it was 10.3 µM (active) and 7.7 µM (active). The call in test [1], in [15] and in [6] was inactive.

`CN(C)N=O`: the molecule was classed as inactive in [1], in test [3] and in test [5].

Turning to `CC(C)(OO)c1ccccc1`, the result in test [1], in test [2] and in test [12] was inactive. Besides, the AC50 in test [11] is 35.3 µM (active).

For `O=Cc1cccc(Oc2ccccc2)c1`, the AC50 in [9] is 5.52 µM (active).

`CCC[CH2][Sn]([Cl])([Cl])[Cl]`: the call in [1], in test [11], in test [12], in test [4], in [5] and in test [6] was inactive.

On to `COc1cccc(C=O)c1`, for which, in test [13], the result was inactive.

`Cn1sc(Cl)cc1=O`: the outcome in [9], in test [3], in test [11], in test [12], in [4] and in test [5] was inactive. The AC50 in [2] is 1.59 µM (active).

Regarding `CCC(=O)C(CC(C)N(C)C)(c1ccccc1)c1ccccc1` (configuration not stated), the AC50 in test [7] was 2.1 µM (active); in [15] it was 11.3 µM (active); in test [16], 0.0639 µM (active); in [2], 5.61 µM (active). Besides, the result in test [17], in [3], in test [11], in [12], in test [4] and in test [5] was inactive.
